# Screens: PubChem BioAssay, National Center for Advancing Translational Sciences (NCATS)
# SMN2 splice enh: SMN2 splice variant enhancement; HEK293 SMN2-luciferase splicing reporter, luminescence, 30-36 h; Potency, µM (titrated, usually from 46.1 µM), actives largely listed as activators; hit rate 2.8% among 210,000; also: nearly all actives have a fitted effect of over 55% in size
#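 qHTS luciferase splicing reporter: luminescence rises when SMN2 exon 7 is included in transfected HEK293 cells. Compound exposure lasted 30-36 h at 37C, with 4.5 mM final sodium butyrate as control, followed by a ONE-Glo read.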
# p53 reactivator: re-activators of mutant p53. H1299 p53-A138V BP100-luciferase reporter, luminescence, 24 h. Potency, µM (series often up to 92.2 µM), hits mostly activators. hit rate 0.063% among 320,000; also: nearly all actives have a fitted effect of over 45% in size
#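 p53-null H1299 cells stably carrying temperature-sensitive p53-A138V and a BP100-luciferase reporter were pinned with compounds (4-point, 1:5 series) and held 24 hrs at 37 deg C. Luminescence was read 10 min after detection reagent.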
# ELG1 genotoxic: induces genotoxicity in HEK293T cells with luciferase-tagged ELG1; HEK293T ELG1-luciferase reporter, luminescence, 16 h; Potency, µM (highest dose often 46 µM), usual class: activators; hit rate 1.3% among 330,000; also: nearly all actives have a fitted effect of over 60% in size
#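 Luminescence read-out: rising ELG1-luciferase signal, reflecting elevated ELG1 protein under genetic stress, flags genotoxic compounds. Cells were treated for 16 hr at 37 °C before ONE-Glo detection.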
# Rab9 promoter act: activators of Rab9 promoter | hit rate 2.8% among 320,000 | Potency, µM (top dose mostly 9.22 µM), actives largely listed as activators | Huh7 Rab9 promoter-luciferase reporter, luminescence, 24 h | AID 485297; also: nearly all actives have a fitted effect of over 60% in size
#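 Quantitative HTS format; Huh7 Rab9-luciferase reporter cells (1500/well) receive compound 2 h post-plating, incubate 24 h at 37 °C, then get luciferase reagent for 10 min before luminescence reading.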
# FLuc counter: inhibits or activates purified firefly luciferase, miR-21 counter-screen; P08659; Potency, µM (titrated, usually from 57.5 µM), hits mostly inhibitors; purified FLuc, Km substrates, luminescence inhibition; hit rate 6.9% among 360,000; AID 588342; also: nearly all actives have a fitted effect of over 55% in size
# Target sequence (P08659 whole entry, looked up): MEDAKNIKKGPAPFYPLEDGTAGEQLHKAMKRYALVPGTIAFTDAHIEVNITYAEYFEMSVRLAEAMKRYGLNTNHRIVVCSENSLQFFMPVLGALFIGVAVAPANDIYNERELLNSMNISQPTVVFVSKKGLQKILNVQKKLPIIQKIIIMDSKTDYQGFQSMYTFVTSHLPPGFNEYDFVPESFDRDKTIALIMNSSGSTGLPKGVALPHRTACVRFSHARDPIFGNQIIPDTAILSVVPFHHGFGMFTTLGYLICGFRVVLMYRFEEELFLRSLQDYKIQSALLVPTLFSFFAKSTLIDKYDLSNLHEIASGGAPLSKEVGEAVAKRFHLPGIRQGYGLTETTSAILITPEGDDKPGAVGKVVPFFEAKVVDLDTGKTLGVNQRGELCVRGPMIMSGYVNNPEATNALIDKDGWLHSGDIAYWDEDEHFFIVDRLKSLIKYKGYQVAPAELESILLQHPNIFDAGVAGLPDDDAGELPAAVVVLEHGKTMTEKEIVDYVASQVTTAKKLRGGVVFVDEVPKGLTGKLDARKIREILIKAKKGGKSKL
#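 Purified P. pyralis luciferase, 10 nM final, with Km-level 10 uM D-luciferin and 10 uM ATP in 50 mM Tris acetate pH 7.5, 10 mM Mg acetate, 0.01% Tween-20, 0.05% BSA; 6-point qHTS titration about 60 µM downward; luminescence read.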
# NPC1 promoter act: activates the NPC1 promoter; Huh7 NPC1 promoter luciferase reporter, 24 h; Potency, µM (series often up to 9.22 µM), actives largely listed as activators; hit rate 2.4% among 320,000; AID 485313; also: nearly all actives have a fitted effect of over 60% in size
#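 Readout is luciferase luminescence, reflecting NPC1 promoter activation in stably transfected Huh7 cells after 24 h compound exposure at 37 °C in reduced-serum medium with 10% FBS.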
# Hits are given with their value; 0 = inactive; ? = inconclusive; - = no result given; [ ] = another dose, or the depositor's remark. Sampled rows, rich in hits. Any-hit rate of the full collection: about 7.4%. Calls follow the shape of the dose curve; as a rule, active = well fitted curve in the direction sought with a large enough effect; inconclusive = small, poorly fitted or top-dose-only effect, or another doubt; inactive = no such curve, though single readings can be large; an effect the other way counts as inactive or inconclusive.
SMILES,SMN2 splice enh,p53 reactivator,ELG1 genotoxic,Rab9 promoter act,FLuc counter,NPC1 promoter act
O=c1cc(CO)oc2ccccc12,-,0,0,-,-,-
O=C(CNCc1ccc(Cl)cc1)Nc1ccc(C(=O)N2CCCCCC2)cc1,-,0,0,0,0,0
COc1ccc(-c2cc3nc(C)c(CCC(=O)Nc4ccccc4C(C)=O)c(C)n3n2)c(OC)c1,0,-,-,-,0,-
CC(=O)c1ccc(NC(=O)c2ccc(-n3cnnc3)cc2)cc1,-,-,-,-,0,-
C/C(=N\Nc1ccc(S(N)(=O)=O)cc1[N+](=O)[O-])c1ccccc1O,-,0,0,0,0,0
O=C(CCc1ccccc1)Nc1ccc(F)cc1F,0,0,?,?,?,0
COCC(=O)N/N=C/c1c(C)[nH]n(-c2ccccc2)c1=O,-,0,0,0,0,0
COc1ccc(S(=O)(=O)N2CCCc3ccccc32)cc1OC,-,0,?,0,19µM,0
CCCCC(=O)OC1CCC2C3CCc4cc(O)ccc4C3CC[C@]12C (stereo not given in full),0,-,-,-,-,-
COC(=O)[C@@]1(Cc2ccc(OC)cc2)[C@@H]2[C@@H](CC(=O)[C@H]2CC(=O)C(=O)N2CCCC2)CN1C(=O)c1ccccc1,0,-,-,-,-,-
c1coc(CNc2nc(-c3cccs3)cs2)c1,?,?,0,?,24µM,?
CC(C)NC(=S)N(CCc1ccncc1)C(C)C,-,0,0,0,0,0
O=c1oc2ccc3ccccc3c2cc1-c1nnc(Nc2ccc(F)cc2)s1,0,-,-,-,0,-
CCC1(c2ccccc2)NC(=O)N(CC(=O)NC2(C#N)CCCCC2)C1=O (stereo not given),-,0,0,0,0,0
O=C(c1ccco1)N1CCN(C(=O)c2ccc(-c3ccccc3Cl)o2)CC1,-,?,0,2.8µM,9.5µM,?
CCc1nc(Nc2cccc(O)c2)c2oc3ccccc3c2n1,-,0,0,0,19µM,0
O=C(Nc1ccccc1)OC1CC2CC1C1CCCC21 (stereo not given),-,0,?,2.5µM,7.6µM,?
N/C(=N\OC(=O)Cc1ccc(Cl)cc1)c1ccccn1,0,0,16µM,0,9.5µM,0
COC(=O)c1ccc(N=Nc2c(C)[nH]n(-c3ccccc3)c2=O)cc1,-,-,0,0,0,0
Cc1c(N=Cc2nc3ccccc3n2C)c(=O)n(-c2ccccc2)n1C,0,0,?,0,1.5µM,0
COc1cccc(C(=O)Cn2c(NCCO)nc3ccccc32)c1,0,0,0,0,0,0
N#Cc1ccccc1CSc1nnc(-c2ccc(Br)cc2)o1,?,-,-,-,1.2µM,-
N#Cc1c(NC(=O)c2ccccc2)sc2c1CCCCC2,0.63µM,?,?,0.56µM,?,0.79µM
Cc1cc(C(=O)CSc2nncs2)c(C)n1Cc1ccco1,0,0,?,0.708µM,4.78µM,0.631µM
Cc1ccc(C(=O)Nc2ccsc2C(=O)O)cc1,-,?,23.1µM,0.447µM,2.69µM,0.708µM
SMILES,SMN2 splice enh,p53 reactivator,ELG1 genotoxic,Rab9 promoter act,FLuc counter,NPC1 promoter act
Cc1cc(-c2cc(N)n(-c3ccccc3)n2)c(C)n1C1CCCC1,0,?,?,1.58µM,6.01µM,3.55µM
c1ccc(-c2noc(CSc3nc4ccccc4o3)n2)cc1,-,?,0,0,?,0
COc1ccc(OC)c(NC(=O)CSC2=Nc3ccccc3C3=NC(CC(=O)NCc4ccc5c(c4)OCO5)C(=O)N23)c1 (stereo not given),-,-,-,-,0,-
COCC1CCCCN1C(=O)c1ccc2oc(CCc3ccccc3)nc2c1 (stereo not given),-,0,?,?,?,?
CC(=Nc1cccc(C)c1)c1sc2ccccc2c1O,13µM,?,9.2µM,?,3µM,0
Cc1cc(C(=O)OCC(=O)N2CCN(C(=O)c3ccco3)CC2)c(C)n1-c1ccc(F)cc1,0,0,0,0,0,0
Cc1ccc(/C(N)=N/OC(=O)C23CC4CC(CC(C4)C2)C3)cc1,0,?,0,?,9.53µM,0
O=C(CSCc1ccc(Cl)cc1)Nc1ccc(O)cc1C(=O)O,-,0,0,0,0,0
CCN(CC)CCn1c2ccccc2c2nc3ccc([N+](=O)[O-])cc3cc21,-,0,23µM,0,?,0
O=C(NCCNC(=O)c1ccc(Br)o1)c1ccc(Br)o1,-,0,0,0,0,0
Cc1ccc(NC(=S)N2CCCCCC2)cc1,-,0,?,?,8.5µM,?
COC(=O)c1ccc(NC(=O)NC2CCCCC2)cc1,13µM,0,0,0,?,?
Cc1cccc(/C=N\NC(=O)c2csnn2)c1,0,?,?,0,8.5µM,?
Cc1cccc(C2C=C(c3ccc(F)cc3)Nc3nc4ccccc4n32)c1 (stereo not given),-,-,-,-,5.4µM,-
Cc1cccc(C(=O)Nc2ccccc2OCc2cc(=O)n3c(C)csc3n2)c1,0,-,-,-,0,-
COc1ccccc1C(=O)N(C)c1nnc(-c2ccccc2)s1,-,0,0,?,19µM,3.5µM
CCOC(=O)C1=C(Cc2ccc(Cl)cc2)C(=O)c2ccccc2C1=O,0,0,0,0,21.3µM,0
COc1cccc(NC(=O)Nc2cccc(C(=O)O)c2)c1,-,0,0,?,0.17µM,?
NC(=O)c1c(NC(=O)c2ccccc2C(=O)O)sc2c1CCCC2,-,-,0,0,17µM,0
CCc1ccc(C(=O)Nc2cccc(-c3nc4cc(C(C)C)ccc4o3)c2)cc1,0,-,-,-,2.7µM,-
O=C(CCS(=O)(=O)c1ccccc1)Nc1cccc(-c2nc3ccccc3s2)c1,0,?,?,?,6.7µM,?
C#CCNC(=O)C1=C[C@@H](C2CCCCC2)C[C@@H](OCc2ccc(CO)cc2)O1,-,0,0,0,15µM,0
O=C(c1cnccn1)N1CCC2(CC1)CN(C(c1ccccc1)c1ccccc1)C2,0,-,-,-,-,-
C/C(=N\NC(=O)c1cc2ccccc2cc1O)c1ccccn1,-,?,?,0,4.78µM,2µM
Cc1ccccc1-c1nc2ccccc2o1,0,0,0,0,8.5µM,0
SMILES,SMN2 splice enh,p53 reactivator,ELG1 genotoxic,Rab9 promoter act,FLuc counter,NPC1 promoter act
O=C(NCCc1ccccn1)c1ccc(OC(F)F)cc1,11µM,0,?,0.79µM,11µM,1.4µM
O=C(Nc1ccc(Cl)cc1Cl)c1csc(-c2cccnc2)n1,-,0,0,?,?,2.82µM
CC(=O)NC(CC(=O)O)C(=O)O (stereo not given),0,0,0,0,0,0
CN(C)/C=C/C(=O)c1ccc2noc(-c3ccc(F)cc3)c2c1,-,0,0,0,?,0
Cc1cc(/C=C2\SC(=O)NC2=O)c(C)n1-c1ccc(N(C)C)cc1,-,-,0,0,0,0
O=C(NCCSC1CCCCC1)c1ccccc1,?,0,?,?,?,0
Cc1ccc2nc(N3CCN(C(=O)C4COc5ccccc5O4)CC3)sc2c1 (stereo not given),-,-,-,-,8.5µM,-
